Mcl1-Noxa inh – Mcl-1/Noxa binding inhibitors, primary screen, biochemical, TR-FRET, 1536-well | inhibition, % at 21.7 µM | TR-FRET Mcl-1/Noxa peptide binding, 2 h | actives 1.5% (n = 220,000) | Induced myeloid leukemia cell differentiation protein Mcl-1 (Homo sapiens), Q07820;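 active = compounds that cut the protein-peptide binding signal by more than 50% relative to plate controls in a single-dose test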;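 also: His-tagged Mcl-1 with rhodamine Noxa BH3 peptide and terbium anti-His antibody; 0% = Mcl-1 plus Noxa peptide wells and 100% = peptide-only wells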
Bcl-xL primary – inhibitors of human Bcl-xL, primary screen, biochemical, fluorescence polarization, HTS; inhibition, % at 10.9 µM; AID 2129, 2009; GST-Bcl-xL / FITC-Bim BH3 peptide fluorescence polarization; actives 0.7% (n = 320,000);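 active = inhibition above the mean of all tested compounds plus 3 SD, cutoff set per campaign, cut at about 30% in these data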;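 also: 0% = DMSO wells and 100% = unlabeled Bim-BH3 peptide competitor; inhibitors lower millipolarization by displacing the labeled peptide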
Target sequence (Q07817 whole entry, looked up): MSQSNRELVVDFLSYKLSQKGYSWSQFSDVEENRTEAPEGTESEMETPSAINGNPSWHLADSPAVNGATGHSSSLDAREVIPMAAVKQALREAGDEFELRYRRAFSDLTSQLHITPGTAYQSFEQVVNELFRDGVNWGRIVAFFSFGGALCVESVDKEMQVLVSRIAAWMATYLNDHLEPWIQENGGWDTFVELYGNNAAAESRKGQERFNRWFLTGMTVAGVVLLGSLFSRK
GLD-1 RNA inh – GLD-1/TGE RNA complex disruptors, primary screen, biochemical, fluorescence polarization; actives 0.44% (n = 320,000); inhibition, % at 5.96 µM; purified GLD-1 + fluorescein TGE RNA;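 active = percent inhibition above a per-plate cutoff, the plate mean of test compounds plus 3 SD, cut at about 30% in these data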;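 also: 0% = DMSO wells with GLD-1 and probe and 100% = wells lacking GLD-1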
Target sequence (Q17339 whole entry, looked up): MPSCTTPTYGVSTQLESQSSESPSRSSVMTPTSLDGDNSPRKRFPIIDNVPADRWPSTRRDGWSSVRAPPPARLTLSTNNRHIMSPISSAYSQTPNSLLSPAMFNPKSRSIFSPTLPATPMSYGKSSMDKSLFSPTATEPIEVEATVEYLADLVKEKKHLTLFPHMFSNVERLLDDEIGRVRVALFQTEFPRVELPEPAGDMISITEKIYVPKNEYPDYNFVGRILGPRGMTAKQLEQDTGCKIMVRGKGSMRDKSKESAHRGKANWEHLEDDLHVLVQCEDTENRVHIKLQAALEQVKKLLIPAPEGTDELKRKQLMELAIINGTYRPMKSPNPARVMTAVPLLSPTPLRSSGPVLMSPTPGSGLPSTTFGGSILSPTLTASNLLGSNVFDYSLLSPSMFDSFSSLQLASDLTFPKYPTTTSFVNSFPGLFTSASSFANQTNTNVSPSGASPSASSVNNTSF
MCL1-BIM inh – inhibitors of MCL1 binding to BIM-BH3, primary screen, biochemical, fluorescence polarization; Induced myeloid leukemia cell differentiation protein Mcl-1 (Homo sapiens), Q07820; GST-MCL1 / FITC-Bim-BH3 fluorescence polarization; inhibition, % at 10.9 µM; actives 0.68% (n = 320,000); AID 2057, 2009;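 active = inhibition above the mean inhibition of all tested compounds plus 3 SD, set per campaign, cut at about 40% in these data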;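 also: 0% = DMSO wells and 100% = unlabeled Bim-BH3 peptide control; higher means more loss of mP so more displacement of Bim peptide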
Mcl-1 Bim block – inhibitors of Bim peptide binding to Mcl-1, primary screen, biochemical, bead-based flow cytometry, multiplex; Induced myeloid leukemia cell differentiation protein Mcl-1 (Homo sapiens), Q07820; Bim peptide-Mcl-1 binding; inhibition, % at 10 µM; actives 0.1% (n = 190,000); in the data active = inhibition above about 40%;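 also: 0% = no compound tracer wells and 100% = peptide blocker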
Mcl1 Bid PPI – Mcl-1/Bid binding inhibitors, primary screen, biochemical, TR-FRET, 1536-well; TR-FRET Mcl-1/Bid-Dy647 peptide binding; inhibition, % at 21.7 µM; actives 0.97% (n = 220,000); AID 1021, 2008;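 active = compounds that cut the binding signal by more than half at the single screening dose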;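 also: His-tagged Mcl-1 with europium anti-His antibody binding Bid BH3 peptide; 0% = Mcl-1 plus peptide wells and 100% = peptide-only wells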
Bcl-xL conf – Bcl-xL inhibitors blocking Bim BH3 binding, confirmation, counter-screen for MCL1 inhibitor project, biochemical, fluorescence polarization; shares compounds with MCL1-BIM inh; inhibition, % at 10.9 µM; GST-Bcl-xL / FITC-Bim BH3 peptide FP binding; actives 54% (n = 1,700);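 active = inhibition above a cutoff equal to the mean inhibition of all tested compounds plus 3 SD, cut at about 30% in these data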;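 also: 0% = DMSO wells and 100% = unlabeled Bim BH3 control peptide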
MCL1 BIM confirm – inhibitors of MCL1 binding to BIM-BH3, confirmation, biochemical, fluorescence polarization, triplicate | shares compounds with MCL1-BIM inh | GST-MCL1 / FITC-Bim-BH3 fluorescence polarization | inhibition, % at 10.9 µM | actives 61% (n = 1,700);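 active = inhibition above the average of all tested compounds plus 3 SD, cut at about 40% in these data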;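 also: 0% = DMSO wells and 100% = unlabeled Bim-BH3 control peptide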
* hit, by the source's call; nt = no result shown. Only some compounds are listed: those with a hit (about 2.3% of all), similar ones and a draw of the others.

SMILES	Mcl1-Noxa inh	Bcl-xL primary	GLD-1 RNA inh	MCL1-BIM inh	Mcl-1 Bim block	Mcl1 Bid PPI	Bcl-xL conf	MCL1 BIM confirm
COc1cc(NC(C)CCCN)c2ncccc2c1 (stereo unspecified)	nt	43.5*	-46.8	52.6*	nt	nt	31.5*	49.9*
COc1cccc(C2Nc3c(F)cc(Br)cc3C3C=CCC32)c1OC (stereo unspecified)	-5.6	3.0	2.5	3.5	5.0	-10.8	nt	nt
C=C(C)C(=O)N1CC2(CC(c3cccc(NC(=O)/C=C\C=C/C)c3)=NO2)C[C@H]1C(N)=O (stereo partly specified)	28.4	1.7	1.1	-12.8	nt	-26.0	nt	nt
CC(=O)n1c(C=Nc2ccc(Cl)cc2)c(O)c2ccccc21	-15.9	80.8*	-105.2	58.9*	nt	-37.7	154.4*	184.9*
CCOC(=O)c1[nH]cnc1C(=O)Nc1ccc(F)cc1	15.9	2.8	0.7	6.7	-2.0	-20.7	nt	nt
CCC(=O)Nc1nc2n(n1)C(c1ccc(OC)cc1)C=C(c1ccccc1)N2 (stereo unspecified)	15.7	59.9*	51.2*	59.6*	-3.0	-31.1	74.9*	91.8*
Cc1cc(NC(=O)c2c(Cl)c(C)nn2C)no1	-11.2	0.0	2.2	1.1	-2.0	-1.3	nt	nt
Cn1c(=O)cc(OCC(=O)Nc2ccccn2)c2ccccc21	16.4	-0.5	2.8	-1.2	0.0	6.6	nt	nt
CCCN(CC(=O)Nc1ccccc1OC)C(=O)CCCN1C(=O)c2ccccc2C1=O	nt	0.2	8.6	3.9	nt	nt	nt	nt
CC(C)OC(=O)/C(C#N)=C/c1cn(Cc2ccccc2)c2ccccc12	-11.5	-1.5	0.2	-4.2	-4.0	-2.0	nt	nt
CCOC(=O)c1cc(C#N)c(SCC(=O)c2cc(C#N)c(SC)nc2C)[nH]c1=O	34.2	102.9*	76.9*	116.7*	0.0	-100.4	20.8	18.0
Cc1nc(C)n(CC(O)COc2ccc3ccccc3c2)n1 (stereo unspecified)	33.5	2.6	5.6	3.5	-3.0	10.1	nt	nt
CC(C)c1[nH]nc2c1C1(CCN(Cc3ccccc3)CC1)C(C#N)=C(N)O2	23.8	104.0*	57.4*	113.9*	-4.0	-5.6	-0.1	-11.6
COc1ccc(CN2C(=O)C(C)=C(C)C2OC)cc1 (stereo unspecified)	nt	3.4	9.5	1.8	nt	nt	nt	nt
CC1CC(=O)NN=C1c1ccc(NCCO)c([N+](=O)[O-])c1 (stereo unspecified)	9.2	3.7	1.3	3.3	-1.0	-11.2	nt	nt
CCOc1cccc(NC(=O)C2CC(=O)N(C)C(=Nc3cccc(F)c3)S2)c1 (stereo unspecified)	21.6	0.4	8.4	42.4*	-5.0	-1.4	-0.7	0.5
COC(=O)CCC(=O)OC1(C)C(=O)C=C2C=C(C3CC3)N(C3CC3)C=C2C1=O (stereo unspecified)	20.1	22.1	15.8	28.6	nt	-105.8	nt	nt
CCN(CC)S(=O)(=O)c1cc(C(=O)N=c2sccn2C)ccc1OC	nt	1.2	5.6	-7.7	nt	nt	nt	nt
CN1C(=O)/C(=C/c2ccc(-c3ccccc3[N+](=O)[O-])o2)SC1=Nc1ccc(Cl)c(C(=O)O)c1	108.2*	43.7*	25.5	74.1*	47.0*	34.4	23.0	39.9
CN1C=CC2=C(C#N)C(N)C(C#N)(C#N)[C@H](c3ccccc3)[C@H]2C1 (stereo partly specified)	-17.1	81.4*	30.1	92.3*	-5.0	-23.2	30.9*	30.9
CCCCNC(=O)Oc1c(Br)cc2sc(=O)oc2c1Br	51.8*	29.6	12.3	77.1*	nt	-23.7	36.1*	58.5*
CCOC(=O)COc1ccc2ccccc2c1/C=C/[N+](=O)[O-]	19.1	3.6	6.2	7.9	-6.0	15.2	nt	nt
CN(C)Cc1c(O)ccc2cc(-c3nc4ccccc4n3C)c(=O)oc12	nt	51.7*	21.7	64.4*	nt	nt	27.1	32.9
COc1ccccc1OCC(=O)n1cc(C(=O)c2cc(Cl)cc(Cl)c2O)cn1	32.0	-2.9	9.9	-4.8	-5.0	-34.5	nt	nt
O=C1C(Nc2cccc(O)c2)=C(N2CCCCC2)C(=O)c2ccccc21	30.3	56.8*	70.6*	54.6*	3.0	-61.8	19.3	37.3
SMILES	Mcl1-Noxa inh	Bcl-xL primary	GLD-1 RNA inh	MCL1-BIM inh	Mcl-1 Bim block	Mcl1 Bid PPI	Bcl-xL conf	MCL1 BIM confirm
Cc1ccc(NC(=O)Cn2ccsc2=N)cc1S(=O)(=O)N(C)C	19.9	5.0	0.0	7.8	0.0	3.3	nt	nt
COCCCN1C(=O)N(c2ccccc2)C(=O)C1CC(=O)Nc1ccc(F)cc1 (stereo unspecified)	nt	0.3	4.9	-5.9	nt	nt	nt	nt
CCC(=O)Nc1ccc2nc3c(=O)[nH]c(=S)[nH]c3nc2c1	nt	61.3*	16.0	98.0*	nt	nt	107.2*	160.6*
COC/C=C/C1=CC2=CC(=O)C(C)(OC(=O)c3cnc4ccccc4n3)C(=O)C2=CO1 (stereo unspecified)	nt	74.0*	58.4*	96.2*	nt	nt	29.2	55.5*
O=C(/C=C/c1ccc2c(c1)OCO2)NCc1ccncc1	-1.8	8.3	5.4	4.6	nt	-15.8	nt	nt
CC(C)OC(=O)CC(=O)c1sc2nc3c(cc2c1N)CN(C)CC3	57.0*	84.4*	53.4*	98.3*	6.0	-15.9	59.9*	72.1*
COc1ccccc1CN1CC(C(=O)NCc2cc(C)on2)CCC1=O (stereo unspecified)	nt	4.5	6.5	4.3	nt	nt	nt	nt
O=C(Nc1ccc2c(c1)nc1n2CCN(C2CCCCC2)C1)NC1CCCCC1	41.2	57.1*	27.6	67.2*	-5.0	-24.6	44.2*	54.1*
Cc1ccc2[nH]c(C)c(/C=N/Nc3nc4ccccc4s3)c2c1	18.0	-3.5	4.4	-2.9	0.0	-68.7	nt	nt
COc1ccc(NC(=O)COc2ccccc2C)cc1S(=O)(=O)N1CCCCC1	nt	2.0	2.0	-1.7	nt	nt	nt	nt
Cc1nc2c(c(=O)n1CCC1=CCCCC1)c1nc3ccccc3nc1n2/N=C/c1ccco1	94.2*	39.2*	9.7	48.9*	6.0	73.8*	31.8*	57.6*

Assay outcomes (PubChem BioAssay)
